# Screens deposited in PubChem BioAssay by several laboratories.
# cardiac RTF act – cardiac RTF calcium sensitization. P19429+P45379. IANBD-labeled TnC RTF fluorescence at EC20 calcium; 0% EC20 calcium, 100% full calcium. activation, % at 7.2 µM. 340,000 tested, 0.24% active;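 active = activation above the mean over all tested compounds plus 3 SD, cut at about 30% in these data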;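 note: rise in fluorescence read as greater calcium sensitivity of cardiac thin filaments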
# CRFBP-R2 agonist – CRF-BP/CRF-R2 complex agonism | 350,000 tested, 0.46% active | activation, % at 13.2 µM | HEK293 CRF-R2/CRF-BP, calcium dye fluorescence (FLIPR); percent of saturating CRF peptide response;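 active = activation of at least 50%, plus an integration ratio under a set limit after plate pattern correction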;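 note: plate controls were neutral control wells without compound for no effect and CRF at EC100 for full effect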
# Myeloid diff MLP – compounds promoting myeloid differentiation. 360,000 tested, 1% active. AID 624256. ER-HoxA9 myeloid progenitors, lysozyme-GFP differentiation, flow cytometry. calls only at 10 µM;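 active = normalized GFP-positive differentiation at or above the plate's own cutoff, the solvent-only control mean plus 3 SD; inconclusive = no clear call, values can overlap the other calls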;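 note: cells exposed to compound for four days before flow analysis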
# CRFBP-R2 block – blocks CRF-induced signaling of the CRF-BP/CRF-R2 complex. HEK293 CRF-R2/CRF-BP, CRF-induced calcium fluorescence. AID 588475. 350,000 tested, 0.59% active. inhibition, % at 11.8 µM;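 active = inhibition of the ligand-induced calcium signal above about 50% at the single tested concentration, limit read from the data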
# RTF Ca sens inh – cardiac RTF calcium desensitization | IANBD-labeled cardiac RTF, Ca2+ fluorescence | AID 493244 | 340,000 tested, 0.12% active | P19429+P45379 | inhibition, % at 7.15 µM;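 active = inhibition above the mean inhibition of all tested compounds plus 3 SD, cut at about 17% in these data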;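 note: assay run at fixed EC70 calcium of 1.6 mM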
# Starred values were filed as active, the others as inactive; i = inactive; ? = inconclusive; / = not tested or not shown; + = active, no number. Sampled rows, rich in hits. Any-hit rate of the full collection: about 2.2%.
SMILES,cardiac RTF act,CRFBP-R2 agonist,Myeloid diff MLP,CRFBP-R2 block,RTF Ca sens inh
CCc1cc(C(=O)O)c(NC(=O)c2cc(OC)c(OC)c(OC)c2)s1,-4.3,-1.5,/,-3.0,-0.5
CS(=O)(=O)c1ccc(S(=O)CC(=O)OCc2ccccc2)c([N+](=O)[O-])c1 (stereo not drawn),1.4,5.4,?,53.0*,-6.3
Oc1nc(Nc2cccc(Cl)c2)sc1/C=C1\C=Nc2ccccc21,-9.2,-1.6,i,-33.2,-7.4
C=C(C)Cn1c(=O)c2c(nc3n2CC(C)CN3Cc2ccccc2)n(C)c1=O (stereo not drawn),-3.3,-2.1,i,87.5*,-3.7
c1ccc(-n2ncc3c(N4CCN(CCOc5cccc6ccccc56)CC4)ncnc32)cc1,0.2,8.3,i,-3.1,-10.8
COc1ccc(C2=Nc3ccccc3NC(=O)C2N(C(=O)c2cnc(C)cn2)c2ccc(N3CCOCC3)cc2)cc1 (stereo not drawn),/,/,i,/,/
COc1ccc(CCNc2oc(COc3ccccc3)nc2C#N)cc1,-0.9,-2.3,i,49.9,-9.9
CCOc1ccc(Br)cc1C1=CC(=O)C[C@H](c2ccc(OC)cc2)C1,5.0,163.3*,?,-77.4,-20.8
COc1ccc(Cl)cc1CC=NNC(=O)c1cccc(C)c1O,-1.6,8.1,i,44.1,4.7
Cc1ccc(/C=C/C(=O)c2c(C)cc(C)[nH]c2=O)cc1,3.8,-0.7,i,-4.0,-2.8
N#Cc1cc(C(=O)c2ccccc2O)cn(-c2nccs2)c1=O,62.4*,238.8*,i,-224.2,-77.6
COC(=O)[C@H](Cc1ccccc1)NC(=O)[C@@H](N)CC(=O)OCc1ccccc1,4.1,-1.6,+,0.2,-7.4
N#C/C(=C/c1ccc(N2CCCCC2)o1)C(=O)Nc1ccc(Cl)cc1,41.1*,155.1*,+,-117.3,-109.6
CC(C)Nc1nc(NC(C)C)nc(C(N)=O)n1,0.4,0.8,i,-31.8,-2.3
CCC(=O)N1CCCc2cc(S(=O)(=O)N3CCN(c4ncccn4)CC3)ccc21,3.3,2.1,i,-19.9,4.6
CC(NC(=O)C1CCCN1S(=O)(=O)c1cccc2nsnc12)c1ccccc1 (stereo not drawn),-7.2,-2.9,i,76.1*,3.6
COc1ccc(C(=O)Nc2ccccc2C(=O)NCCN2CCOCC2)cc1OC,-2.9,0.7,+,-1.4,0.5
COCCCn1c(C)nc2c(c1=O)c1nc3ccccc3nc1n2CCc1ccccc1,-6.2,0.0,+,22.4,0.1
COc1cc(OC)cc(C(=O)NCC(=O)OCc2cc(=O)oc3cc(OC)ccc23)c1,-1.6,-1.0,i,104.8*,-4.0
Brc1ccc(C=Nc2ccc(Nc3ccccc3)cc2)s1,-2.2,-2.1,+,-14.2,8.0
C=C[C@@H]1c2cc(C)ccc2N(S(=O)(=O)c2ccc(C)cc2)[C@H](c2ccc(OC(C)=O)cc2)C1(C#N)C#N,0.8,0.3,+,4.0,-7.4
C/C(=N\NC(=O)CCc1ccccc1)C1C(=O)c2ccccc2C1=O,2.8,-2.3,i,3.8,-2.9
CC(C)(C)c1ccc(C(=O)NC(=S)NNC(=O)COc2ccccc2)cc1,0.0,95.7*,i,-63.9,-10.9
COc1cccc(C(=O)NC2CC3CCCC(C2)N3CC(=O)Nc2ccccc2C(F)(F)F)c1 (stereo not drawn),2.9,2.3,i,9.0,-15.0
O=C(NCC(c1ccco1)N1CCCC1)c1ccc(S(=O)(=O)Nc2ccc(F)cc2)cc1 (stereo not drawn),2.4,23.2,i,-16.7,-5.7
SMILES,cardiac RTF act,CRFBP-R2 agonist,Myeloid diff MLP,CRFBP-R2 block,RTF Ca sens inh
CC(C)CC(=O)Nc1cc2c3c(c1)CCN3C(=O)CC2,4.7,-0.9,+,-1.8,-5.3
O=C(c1ccc(CSc2nc3ccncc3[nH]2)cc1)N1CCCCCC1,1.2,3.2,i,-6.7,-4.1
CC1(C)CC(=O)C(C2C3=C(CC(C)(C)CC3=O)Oc3ccc4ccccc4c32)C(=O)C1 (stereo not drawn),4.8,25.6,i,81.2*,-3.1
CCOc1ccc(S(=O)(=O)N(CC(=O)N/N=C/c2ccc(-c3ccc([N+](=O)[O-])cc3)o2)c2ccccc2)cc1,3.6,4.1,+,-14.6,-24.1
CCOc1ccc(-n2c(SCC(=O)c3c(N)n(C)c(=O)n(C)c3=O)nnc2-c2cccnc2)cc1,0.0,0.8,i,26.4,1.9
Cc1cccc(C(=O)NC(=S)N2CCc3ccccc3C2)c1,-1.2,1.3,i,2.2,-37.4
CC(C)(C)c1ccc(OCCC(=O)NNC(=O)c2ccccc2)cc1,-7.0,-0.3,i,1.0,-0.8
O=C(NCc1ccc2c(c1)OCO2)C1CCCN(S(=O)(=O)c2cccc3nonc23)C1 (stereo not drawn),1.9,-1.6,i,1.7,3.6
COCCNC(=S)N/N=C/c1ccc(-c2ccc([N+](=O)[O-])cc2)o1,11.8,70.0*,i,-62.5,-26.4
CCCCNC(=O)CCCn1c(=O)[nH]c2ccc(Br)cc2c1=O,0.6,-1.1,+,-10.7,4.1
Cc1ccc(OCC(=O)NNC(=S)NC(=O)c2ccc(Br)o2)c(C)c1,0.5,51.2*,i,-15.3,-0.1
Fc1ccc(C(c2nnnn2Cc2cccs2)N2CCN(C3CCCC3)CC2)cc1 (stereo not drawn),-1.6,-0.8,i,4.5,-17.0
CCOC(=O)Nc1cc2c(c(N)n1)N=C(c1ccccc1)CN2,3.7,64.6*,?,-80.4,-4.8
COc1ccccc1C(=O)Nc1nc2cc3c(cc2s1)OCCO3,-5.8,0.2,+,5.1,0.2
Cc1ccc2c(c1)N(C(=O)CCC(=O)NCc1ccccn1)CC(C)O2 (stereo not drawn),4.8,-0.8,i,7.7,-2.1
CCCCN1C(=O)C(=O)NC[C@@H]1CC1CCCCC1,/,/,i,/,/
Cc1cc(S(=O)(=O)NCc2ccccc2)ccc1OCC(=O)NCC1CCCO1 (stereo not drawn),-1.9,241.3*,i,-359.6,2.2
COc1cccc(CC2(CO)CCCN(Cc3cn[nH]c3-c3ccccc3)C2)c1 (stereo not drawn),4.6,0.7,+,-21.6,-3.6
COc1ccc(C2CC(c3cccs3)=NN2C(=O)c2ccccc2)cc1OC (stereo not drawn),-1.0,-0.2,i,51.9*,-3.0
O=C(c1ccc(Br)cc1)N1CCN(c2ncccn2)CC1,2.9,-1.0,i,94.3*,-4.5
CCOC(=O)N1CCN(CC(O)c2ccc3cc[nH]c3c2)CC1 (stereo not drawn),3.1,58.1*,i,-37.9,-4.3
CSc1ccccc1OCc1cc(C(=O)NCc2csc(C(C)C)n2)no1,-0.8,0.3,i,104.8*,-0.8
Cn1cccc1Cc1nnc(SCC(=O)Nc2ccccc2F)n1CCc1ccccc1,3.2,0.4,+,-1.2,-3.4
COc1cccc(-n2nc(C(N)=O)c(O)cc2=O)c1,-1.2,-3.6,i,1.8,-6.9
CC(C)(C)C(=O)N1CCN(c2nc3ccccc3s2)CC1,2.8,-1.3,i,49.1,-7.7
CC1=CC2=NC(=O)/C(=C\c3cccn3CCOc3cc(C)ccc3C)C(=N)N2O1,-4.2,1.1,i,1.3,2.3
Cc1nn(Cc2ccccc2Cl)c(C)c1NC(=O)c1ccn(C)n1,-0.8,-2.7,i,20.9,1.3
CCCN1C(=O)/C(=C/c2ccc(N3CCCC3)c(C)c2)NC1=S,68.0*,346.1*,+,-443.8,-196.1
COc1ccc(C(=O)c2sc3nc(-c4ccccc4)ccc3c2N)cc1OC,-3.9,52.0*,+,-29.1,-6.0
